Targets with a hit are over-represented here; the source holds about 7,900 in all. About 0.6% of all pairs of compound and target were hits. A number with no mark means an inactive call.

Chain of UniProt O75822 (O75822 whole entry, looked up): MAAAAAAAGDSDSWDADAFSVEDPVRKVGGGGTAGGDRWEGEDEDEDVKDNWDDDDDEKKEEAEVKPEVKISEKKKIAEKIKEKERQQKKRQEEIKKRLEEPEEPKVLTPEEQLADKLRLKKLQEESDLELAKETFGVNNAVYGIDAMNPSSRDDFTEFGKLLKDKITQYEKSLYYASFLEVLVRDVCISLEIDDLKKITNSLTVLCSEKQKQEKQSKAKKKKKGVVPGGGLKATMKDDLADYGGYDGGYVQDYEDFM
Chain of UniProt Q03468 (Q03468 whole entry, looked up): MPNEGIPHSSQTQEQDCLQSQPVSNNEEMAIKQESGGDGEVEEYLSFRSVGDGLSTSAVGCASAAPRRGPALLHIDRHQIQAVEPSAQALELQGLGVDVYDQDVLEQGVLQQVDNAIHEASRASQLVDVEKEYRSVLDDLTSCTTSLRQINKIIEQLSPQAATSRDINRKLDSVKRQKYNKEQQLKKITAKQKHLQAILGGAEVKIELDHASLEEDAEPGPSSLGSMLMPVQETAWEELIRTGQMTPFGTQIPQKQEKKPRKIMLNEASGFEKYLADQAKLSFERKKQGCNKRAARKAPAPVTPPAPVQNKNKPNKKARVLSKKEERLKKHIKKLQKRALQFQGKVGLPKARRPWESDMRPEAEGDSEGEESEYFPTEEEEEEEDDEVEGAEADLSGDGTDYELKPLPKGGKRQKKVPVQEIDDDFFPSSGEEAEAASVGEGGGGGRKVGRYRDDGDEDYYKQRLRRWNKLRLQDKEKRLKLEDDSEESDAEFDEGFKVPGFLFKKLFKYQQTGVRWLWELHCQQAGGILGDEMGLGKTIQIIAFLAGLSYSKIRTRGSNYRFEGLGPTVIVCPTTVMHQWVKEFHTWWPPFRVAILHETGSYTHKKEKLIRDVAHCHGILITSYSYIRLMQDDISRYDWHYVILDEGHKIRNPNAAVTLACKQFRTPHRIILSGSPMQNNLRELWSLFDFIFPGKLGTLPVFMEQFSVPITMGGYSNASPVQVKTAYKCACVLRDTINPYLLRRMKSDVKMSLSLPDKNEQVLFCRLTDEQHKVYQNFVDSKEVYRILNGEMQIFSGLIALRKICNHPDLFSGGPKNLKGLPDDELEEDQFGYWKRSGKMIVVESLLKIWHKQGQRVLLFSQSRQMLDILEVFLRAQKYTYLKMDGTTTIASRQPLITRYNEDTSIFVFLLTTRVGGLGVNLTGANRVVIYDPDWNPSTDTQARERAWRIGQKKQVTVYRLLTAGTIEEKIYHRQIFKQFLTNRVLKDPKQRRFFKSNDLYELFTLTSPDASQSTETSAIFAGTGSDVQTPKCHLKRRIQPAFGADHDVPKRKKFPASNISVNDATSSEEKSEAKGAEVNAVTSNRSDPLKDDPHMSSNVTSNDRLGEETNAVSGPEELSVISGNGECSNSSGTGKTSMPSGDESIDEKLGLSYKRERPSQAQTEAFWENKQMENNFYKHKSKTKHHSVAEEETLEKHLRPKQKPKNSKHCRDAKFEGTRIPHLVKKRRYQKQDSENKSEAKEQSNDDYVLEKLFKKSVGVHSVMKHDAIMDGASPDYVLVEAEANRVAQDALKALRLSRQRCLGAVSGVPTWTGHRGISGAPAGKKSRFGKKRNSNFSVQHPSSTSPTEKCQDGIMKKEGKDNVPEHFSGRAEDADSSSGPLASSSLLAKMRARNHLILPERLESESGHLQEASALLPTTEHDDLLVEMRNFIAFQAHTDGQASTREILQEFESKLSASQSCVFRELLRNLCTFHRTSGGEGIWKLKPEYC
Chain of UniProt Q8N3D4 (Q8N3D4 whole entry, looked up): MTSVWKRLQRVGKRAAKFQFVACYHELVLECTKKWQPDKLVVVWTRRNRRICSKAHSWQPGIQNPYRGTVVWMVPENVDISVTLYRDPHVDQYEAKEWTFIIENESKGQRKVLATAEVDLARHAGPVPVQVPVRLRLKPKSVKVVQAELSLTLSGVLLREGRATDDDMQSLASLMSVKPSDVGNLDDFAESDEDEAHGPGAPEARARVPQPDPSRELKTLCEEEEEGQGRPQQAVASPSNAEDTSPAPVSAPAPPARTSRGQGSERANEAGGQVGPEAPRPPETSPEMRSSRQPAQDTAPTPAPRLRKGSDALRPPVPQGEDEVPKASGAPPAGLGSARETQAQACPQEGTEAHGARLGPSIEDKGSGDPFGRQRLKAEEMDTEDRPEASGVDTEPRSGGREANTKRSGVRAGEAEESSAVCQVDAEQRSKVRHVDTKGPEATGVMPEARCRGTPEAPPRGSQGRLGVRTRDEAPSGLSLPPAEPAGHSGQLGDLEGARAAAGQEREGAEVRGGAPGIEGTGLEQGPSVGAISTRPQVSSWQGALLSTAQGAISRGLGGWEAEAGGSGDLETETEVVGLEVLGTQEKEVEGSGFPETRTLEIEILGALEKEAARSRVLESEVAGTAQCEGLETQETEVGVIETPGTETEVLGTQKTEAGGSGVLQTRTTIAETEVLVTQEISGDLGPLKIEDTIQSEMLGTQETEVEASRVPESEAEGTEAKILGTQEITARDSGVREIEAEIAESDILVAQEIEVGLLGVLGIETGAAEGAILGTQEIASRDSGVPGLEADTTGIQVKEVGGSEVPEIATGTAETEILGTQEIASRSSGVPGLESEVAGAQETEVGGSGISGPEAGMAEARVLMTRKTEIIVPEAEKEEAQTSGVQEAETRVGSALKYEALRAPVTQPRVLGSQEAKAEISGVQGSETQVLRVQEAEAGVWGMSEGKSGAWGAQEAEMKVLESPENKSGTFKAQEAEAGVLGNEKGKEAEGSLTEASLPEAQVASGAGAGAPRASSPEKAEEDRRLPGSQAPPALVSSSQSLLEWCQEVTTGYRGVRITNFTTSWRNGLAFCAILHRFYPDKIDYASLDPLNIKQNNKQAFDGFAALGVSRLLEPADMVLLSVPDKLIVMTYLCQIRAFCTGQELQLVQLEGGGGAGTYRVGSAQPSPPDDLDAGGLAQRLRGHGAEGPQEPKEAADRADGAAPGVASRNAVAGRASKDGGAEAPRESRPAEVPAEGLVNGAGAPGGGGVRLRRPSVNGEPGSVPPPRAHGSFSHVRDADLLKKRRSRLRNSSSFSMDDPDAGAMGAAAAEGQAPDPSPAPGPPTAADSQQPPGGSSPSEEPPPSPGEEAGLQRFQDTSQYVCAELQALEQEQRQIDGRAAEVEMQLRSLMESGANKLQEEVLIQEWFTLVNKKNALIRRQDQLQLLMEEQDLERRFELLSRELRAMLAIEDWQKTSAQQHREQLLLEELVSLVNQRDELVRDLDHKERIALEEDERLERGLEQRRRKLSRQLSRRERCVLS
Chain of UniProt O43432 (O43432 whole entry, looked up): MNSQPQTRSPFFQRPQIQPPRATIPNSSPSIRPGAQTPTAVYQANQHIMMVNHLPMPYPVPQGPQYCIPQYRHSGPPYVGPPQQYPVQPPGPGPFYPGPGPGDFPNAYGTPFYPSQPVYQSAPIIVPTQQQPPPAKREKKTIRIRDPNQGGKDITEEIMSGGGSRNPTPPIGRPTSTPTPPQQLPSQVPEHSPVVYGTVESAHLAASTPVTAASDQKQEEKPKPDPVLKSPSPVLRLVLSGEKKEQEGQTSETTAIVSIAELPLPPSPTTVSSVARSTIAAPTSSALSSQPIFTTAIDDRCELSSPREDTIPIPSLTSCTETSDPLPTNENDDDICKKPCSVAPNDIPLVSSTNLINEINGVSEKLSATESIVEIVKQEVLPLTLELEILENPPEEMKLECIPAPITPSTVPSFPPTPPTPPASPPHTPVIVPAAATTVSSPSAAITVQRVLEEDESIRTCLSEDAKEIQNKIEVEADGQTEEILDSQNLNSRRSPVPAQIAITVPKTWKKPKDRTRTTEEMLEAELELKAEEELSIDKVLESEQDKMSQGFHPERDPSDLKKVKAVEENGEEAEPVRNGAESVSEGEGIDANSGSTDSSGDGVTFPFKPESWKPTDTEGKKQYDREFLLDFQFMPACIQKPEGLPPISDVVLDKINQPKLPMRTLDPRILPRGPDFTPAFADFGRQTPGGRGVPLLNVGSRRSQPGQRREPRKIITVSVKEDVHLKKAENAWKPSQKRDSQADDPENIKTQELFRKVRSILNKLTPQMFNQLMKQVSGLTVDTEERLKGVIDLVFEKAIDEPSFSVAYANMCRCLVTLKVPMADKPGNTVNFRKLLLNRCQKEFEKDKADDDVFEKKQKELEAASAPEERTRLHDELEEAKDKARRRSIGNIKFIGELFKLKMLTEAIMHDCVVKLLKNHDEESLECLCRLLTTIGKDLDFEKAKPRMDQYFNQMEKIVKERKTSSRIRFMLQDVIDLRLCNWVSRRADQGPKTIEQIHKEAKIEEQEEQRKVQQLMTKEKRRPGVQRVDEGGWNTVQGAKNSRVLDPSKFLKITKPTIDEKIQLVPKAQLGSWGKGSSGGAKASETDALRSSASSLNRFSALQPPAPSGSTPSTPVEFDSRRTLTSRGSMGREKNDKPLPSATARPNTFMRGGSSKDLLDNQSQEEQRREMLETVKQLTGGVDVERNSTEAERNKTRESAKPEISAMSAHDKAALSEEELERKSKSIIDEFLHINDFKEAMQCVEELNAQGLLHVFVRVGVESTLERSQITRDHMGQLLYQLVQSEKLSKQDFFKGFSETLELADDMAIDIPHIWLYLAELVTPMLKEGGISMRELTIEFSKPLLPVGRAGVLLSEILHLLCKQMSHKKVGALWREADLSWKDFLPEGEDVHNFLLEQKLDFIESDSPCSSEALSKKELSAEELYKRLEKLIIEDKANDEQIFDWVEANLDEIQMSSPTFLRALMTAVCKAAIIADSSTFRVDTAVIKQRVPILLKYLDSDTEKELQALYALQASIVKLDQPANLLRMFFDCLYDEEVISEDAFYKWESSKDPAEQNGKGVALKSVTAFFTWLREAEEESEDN
Chain of UniProt P98173 (P98173 whole entry, looked up): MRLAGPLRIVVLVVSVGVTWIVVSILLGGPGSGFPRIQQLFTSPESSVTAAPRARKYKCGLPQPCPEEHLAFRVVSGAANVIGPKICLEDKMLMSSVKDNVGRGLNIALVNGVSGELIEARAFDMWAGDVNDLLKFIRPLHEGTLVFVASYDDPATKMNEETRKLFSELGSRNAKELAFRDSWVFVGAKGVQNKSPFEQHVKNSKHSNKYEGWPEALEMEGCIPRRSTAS

Compound in the first experiment: CC(C)C1=C2N=C(C=C(N2N=C1)NCC3=CC=CC=C3)NCCCCCCN
The experiment in a line: log2 fold change, soluble protein after heating vs DMSO (PISA); higher = thermal stabilisation; K562 cells, 10 uM, 30 min; active = over 0.2 and 3.5 SD of the protein, either way, in both replicates (recomputed). In outline:
(§1)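 Soluble protein was defined as the supernatant after 21,000xg for 90 min. It came from K562 cells at 2×10^6 cells/mL given 10 μM compound for 30 min, heated in aliquots for 3 min across 48°C-58°C, pooled, and extracted in PBS with 0.5% NP-40 at 4°C, and was quantified by TMTpro 16plex LC-MS/MS with equalised channel sums. Thermal stability against control samples, from duplicates, is reported as log2 fold change.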
For the target EIF2AK3 (UniProt Q9NZJ5), the log2 fold change was 0.011.

Turning to DCUN1D1 (UniProt Q96GG9), the log2 fold change was -0.061.

In the case of EIF3J isoform 2 (UniProt O75822), the log2 fold change is 0.036.

Turning to DCAF10 (UniProt Q5QP82), the log2 fold change was 0.02.

Take DENND10 (UniProt Q8TCE6): the log2 fold change was -0.119.

With EIF2AK1 (UniProt Q9BQI3), the log2 fold change was 0.023.

FAM3A (UniProt P98173): the log2 fold change is -0.07.

As to ELOVL5 isoform 2 (UniProt Q9NYP7), the log2 fold change was -0.348.

Regarding DEGS1 (UniProt O15121), the log2 fold change is 0.074.

Consider DHCR7 (UniProt Q9UBM7), for which the log2 fold change is -0.021.

With EIF4G3 isoform 3 (UniProt O43432), the log2 fold change is -0.079.

As for EIF3J (UniProt O75822), the log2 fold change is -0.007.

Take E2F4 (UniProt Q16254): the log2 fold change is -0.167.

In the case of DOHH (UniProt Q9BU89), the log2 fold change was 0.045.

Consider ERLIN2 (UniProt O94905), for which the log2 fold change was -0.296 (active).

For the target DPYSL2 (UniProt Q16555), the log2 fold change was 0.066.

Turning to ELAC1 (UniProt Q9H777), the log2 fold change is 0.116.

Consider EEF1A1 (UniProt P68104), for which the log2 fold change was -0.037.

Consider EHBP1L1 (UniProt Q8N3D4), for which the log2 fold change is -0.034.

Consider EXOC8 (UniProt Q8IYI6), for which the log2 fold change was -0.317 (active).

Turning to DYNC1I2 isoform 2 (UniProt Q13409), the log2 fold change is -0.105.

As to DTWD1 (UniProt Q8N5C7), the log2 fold change is 0.161.

Turning to DOLPP1 (UniProt Q86YN1), the log2 fold change was -0.045.

With ERCC6 (UniProt Q03468), the log2 fold change is -0.015.

On to CUX1 isoform 3 (UniProt P39880), for which the log2 fold change was 0.008.

In the case of ELOVL7 (UniProt A1L3X0), the log2 fold change is -0.617 (active).

For DUS3L (UniProt Q96G46), the log2 fold change is 0.062.

With EIF2S3 (UniProt P41091), the log2 fold change was 0.052.

Consider EGR1 (UniProt P18146), for which the log2 fold change was -0.452.

Consider DDX27 (UniProt Q96GQ7), for which the log2 fold change is -0.177.

EED, A0A5F9ZI63: the log2 fold change is 0.05.

Turning to ELF1 (UniProt P32519), the log2 fold change was -0.072.

As to EZH2 isoform 2 (UniProt Q15910), the log2 fold change was -0.239.

DNM2 (UniProt P50570): the log2 fold change is -0.075.

In the case of EXOSC10 (UniProt Q01780), the log2 fold change was 0.213.

As for FAM117B (UniProt Q6P1L5), the log2 fold change is 0.144.

Take DBN1 isoform 3 (UniProt Q16643): the log2 fold change is 0.047.

Turning to EIF4A1 (UniProt P60842), the log2 fold change was -0.124.

In the case of FAM241A (UniProt Q8N8J7), the log2 fold change is -0.008.

Compound in the next experiment: CC(C)C[C@@H](C=O)NC(=O)[C@H](CC(C)C)NC(=O)[C@H](CC(C)C)NC(=O)OCc1ccccc1
The description is as above. In a few lines: as §1
For the target DCUN1D1 (UniProt Q96GG9), the log2 fold change was -0.022.

As to DCAF10 (UniProt Q5QP82), the log2 fold change is 0.026.

On to DENND10 (UniProt Q8TCE6), for which the log2 fold change was 0.016.

Take EIF2AK1 (UniProt Q9BQI3): the log2 fold change is 0.279 (active).

Take FAM3A (UniProt P98173): the log2 fold change was 0.047.

Regarding ELOVL5 isoform 2 (UniProt Q9NYP7), the log2 fold change was -0.05.

As for DHCR7 (UniProt Q9UBM7), the log2 fold change is 0.011.

Consider EIF4G3 isoform 3 (UniProt O43432), for which the log2 fold change is 0.017.

For EIF3J (UniProt O75822), the log2 fold change is -0.079.

In the case of E2F4 (UniProt Q16254), the log2 fold change is 0.038.

Regarding DOHH (UniProt Q9BU89), the log2 fold change was -0.106.

As for ERLIN2 (UniProt O94905), the log2 fold change was 0.035.

In the case of EEF1A1 (UniProt P68104), the log2 fold change is -0.019.

Take EHBP1L1 (UniProt Q8N3D4): the log2 fold change is 0.05.

Take EXOC8 (UniProt Q8IYI6): the log2 fold change is -0.032.

For DYNC1I2 isoform 2 (UniProt Q13409), the log2 fold change is 0.154.

As for DTWD1 (UniProt Q8N5C7), the log2 fold change was -0.021.

For DOLPP1 (UniProt Q86YN1), the log2 fold change was -0.154.

ERCC6 (UniProt Q03468): the log2 fold change was 0.018.

Turning to CUX1 isoform 3 (UniProt P39880), the log2 fold change is 0.116.

As for DUS3L (UniProt Q96G46), the log2 fold change was -0.055.

In the case of EIF2S3 (UniProt P41091), the log2 fold change is 0.075.

Consider EGR1 (UniProt P18146), for which the log2 fold change is 0.153.

Consider DDX27 (UniProt Q96GQ7), for which the log2 fold change was 0.104.

For the target EED, A0A5F9ZI63, the log2 fold change was 0.03.

As for ELF1 (UniProt P32519), the log2 fold change is -0.076.

With DNM2 (UniProt P50570), the log2 fold change was 0.029.

For EXOSC10 (UniProt Q01780), the log2 fold change is 0.247.

As for FAM117B (UniProt Q6P1L5), the log2 fold change was 0.016.

As for DBN1 isoform 3 (UniProt Q16643), the log2 fold change is -0.02.

As to EIF4A1 (UniProt P60842), the log2 fold change is -0.001.

FAM241A (UniProt Q8N8J7): the log2 fold change was 0.004.

The record behind these values is the supplement of paper PMC10849652.
